DT40 TDP1 CPT – growth inhibition of DT40 Tdp1-/-;hTDP1 cells with camptothecin (screen for TDP1 inhibitors); chicken DT40 Tdp1-/-;hTDP1 cells + 20 nM CPT, ATP luminescence, 48 h; Potency, µM (series often up to 46.2 µM), for inactives: at the top dose activity change, negative = growth inhibition, most hits filed as inhibitors; 12% of 420,000 active; AID 686979; further: on the % scale 0 is the no-effect control and ±100 the full control effect; nearly all actives have a fitted effect of over 55% in size
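Chicken DT40 Tdp1-/- cells stably complemented with human TDP1 were seeded at 400 cells/well in medium containing 20 nM camptothecin, exposed to pin-transferred compounds, and grown at 37 °C for at least 48 hr. Viability was read as ATP luminescence.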
TDP1 cell noCPT – qHTS for Inhibitors of human tyrosyl-DNA phosphodiesterase 1 (TDP1): qHTS in cells in absence of CPT | DT40 Tdp1-/- hTDP1 cells, no CPT, ATP luminescence, 48 h | 15% of 420,000 active | Potency, µM (titrated, usually from 46.2 µM), for the others: at the top dose activity change, negative = growth inhibition, hits mostly inhibitors | AID 686978, 2013; further: on the % scale 0 is the no-effect control and ±100 the full control effect; nearly all actives have a fitted effect of over 55% in size
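Stably hTDP1-transfected Tdp1-null chicken DT40 cells were treated with library compounds minus camptothecin and grown for at least 48 hr at 37 °C, after which cellular ATP was quantified by luminescence.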
HepG2 tox – counter-screen for TGF-b inhibitors: cytotoxicity in HepG2 cells | Potency, µM (top dose mostly 46.1 µM), for inactives: at the highest dose activity change, negative = cytotoxicity, most hits filed as cytotoxic | HepG2 CAGA-GFP viability, ATP luminescence, 18 h | AID 588856 | 0.76% of 410,000 active
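CellTiter-Glo luminescence gave cytotoxicity after 18 hours at 37 degrees C. The cells were HepG2 CAGA-GFP in 1% FBS DMEM, stimulated with 500 pg/mL TGF-beta after compound addition. %Activity was normalised to no-cell wells (complete cell-killing) and DMSO (no toxicity), and curves were fitted and classified.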
HT1080-NT tox – kills 2HG-producing HT-1080-NT fibrosarcoma cells. Potency, µM (series often up to 46.1 µM), without a hit: at the top dose activity, negative = less viability, most hits filed as cytotoxic. HT-1080-NT fibrosarcoma viability, CellTiter-Glo ATP luminescence, 48 h. AID 686970. 1.6% of 360,000 active;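 further: NT is the 2HG producing partner of a matched IDH1 knockdown line; 0% = DMSO-treated cells and -100% = media-only wells without cells; nearly all actives have a fitted effect of over 55% in size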
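A 48-hour cytotoxicity screen used HT-1080-NT cells plated 2 hours before compound delivery. ATP-based CellTiter-Glo luminescence measured viability, normalized to DMSO and no-cell controls.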
TGFb SMAD3 inh – blocks TGF-b signaling | HepG2 CAGA-GFP TGF-b/SMAD3 reporter, GFP fluorescence, 18 h; TGF-beta stimulated, 500 pg/mL final | Potency, µM (series often up to 46.1 µM), inactives show top-dose activity, negative = inhibition, hits mostly inhibitors | 1.2% of 410,000 active; further: on the % scale 0 is the no-effect control and ±100 the full control effect; nearly all actives have a fitted effect of over 65% in size
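Inhibition of TGF-beta-driven CAGA-GFP reporter expression in HEPG2 cells is measured by cellular GFP fluorescence after 18 h stimulation with 500 pg/mL recombinant TGF-beta in 1% FBS medium at 37 degrees C.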
HT1080 IDH1KD tx – HT-1080 IDH1 knockdown cell toxicity (counter line). HT-1080 IDH1 knockdown viability, ATP luminescence, 48 h. Potency, µM (highest dose often 46.1 µM), for the others: at the highest dose activity, negative = toxicity, usual class: cytotoxic. 2% of 360,000 active;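 further: 0% = DMSO wells and -100% = cell-free medium wells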
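After a 2 h attachment period, IDH1KD HT-1080 cells took pin-transferred compound for 48 h at 37 °C; ATP-based luminescence after 10 min room-temperature reagent incubation reported viability.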
The depositor's hits bear a star; ? = inconclusive; / = not tested or not shown; [ ] = remark or other dose. Hits are enriched below; roughly 17% of the tested compounds scored in any of these assays. The call rests on the fitted dose curve; in most records, active means well fitted curve in the direction sought with a large enough effect; inconclusive means small, poorly fitted or top-dose-only effect, or another doubt; inactive means no such curve, though single readings can be large; an effect the other way counts as inactive or inconclusive. Potency means the concentration at half of the fitted maximal effect.

SMILES	DT40 TDP1 CPT	TDP1 cell noCPT	HepG2 tox	HT1080-NT tox	TGFb SMAD3 inh	HT1080 IDH1KD tx
O=C(c1ccc(F)cc1)C1CCN(C(=O)Nc2ccc(F)cc2F)CC1	-18%	?	3%	-1%	-1%	-12%
COc1ccc(C(C)=O)cc1CSc1nnc(-c2ccc(Cl)cc2)n1-c1ccccc1	13µM*	13µM*	-20%	?	-20%	?
Fc1ccc2cnc(-c3ccccc3)c(-c3cc(C(F)(F)F)cc(C(F)(F)F)c3)c2c1	?	16µM*	-37%	7%	?	18%
Cn1c(SCC(=O)N/N=C/c2ccccn2)nnc1-c1ccccc1	4%	1%	10%	0%	-1%	7%
CCN(CC)S(=O)(=O)c1ccc(C)c(NC(=O)CNc2cccc(S(=O)(=O)N3CCOCC3)c2)c1	-4%	?	-1%	5%	-10%	4%
O=[N+]([O-])c1ccccc1C(O)Cc1ccccn1 (stereo unspecified)	17%	-4%	3%	26%	14%	?
CC(CCc1ccccc1)NC(=O)COC(=O)C(CCC(N)=O)NC(=O)c1ccc(F)cc1 (stereo unspecified)	1%	-2%	-3%	20%	3%	-3%
O=C(C=Cc1ccc2c(c1)OCO2)C1CC1	1%	?	-29%	6%	-3%	4%
CCOC(=O)c1cccc(NC(=O)CCn2nc(C)c3c(C)n(-c4ccccc4)nc3c2=O)c1	-10%	-4%	-18%	/	-8%	/
CSc1nc2ccccc2cc1/C=C(\C#N)c1cccc(C)c1	?	?	-13%	?	0%	5.2µM*
O=C(NC1CCCC1)c1cnn2c1NC(=C1CC1)C=C2C(F)F	?	?	-2%	/	-21%	/
Nc1nsc2ccccc12	3.3µM*	2.2µM*	-79%	2.5µM*	?	2.5µM*
COc1ccccc1NC(=O)NCc1cccn1Cc1ccccc1	?	?	-4%	/	1%	/
Cc1ccccc1C(=O)Nc1ccc(C(=O)N/N=C/c2ccncc2)cc1	2%	-30%	-7%	-12%	1%	-6%
COc1cc(=O)n2c(c1C(=O)NCc1ccco1)CCN(Cc1cccc(C(F)(F)F)c1)CC2	17%[9.04 µM]	-1%	/	/	/	/
CCNC(=O)c1c(NC(=O)c2cc(-c3cc(C)ccc3O)n[nH]2)sc2c1CCCC2	?	16µM*	-15%	23%	-1%	17%
Cc1nn(-c2ccc(Cl)cc2)c2[nH]c(=O)c(CNCc3ccc4c(c3)OCO4)cc12	18µM*	18µM*	2%	-13%	0%	-1%
CC1CCCN(c2nc(-c3cccnc3)nc3scc(-c4ccccc4)c23)C1 (stereo unspecified)	?	18µM*	8%	1%	-19%	-18%
Cc1ccc(Cl)cc1N1CCN(C(=O)Cn2ccc3ccccc3c2=O)CC1	16µM*	21µM*	-14%	0%	-25%	?
O=C1Cc2ccccc2C1=C1C=c2ccccc2=C1	?	?	0%	/	-1%	/
COc1cc(-c2cc(C(=O)N(C)Cc3ccccc3)c3ccccc3n2)cc(OC)c1OC	15µM*	15µM*	-30%	-7%	27%	-17%
CCCC1=C([O-])C2N=CC=CC2=[N+](c2ccccn2)C1=O (stereo unspecified)	-9%	-7%	4%	3%	-1%	4%
Cc1cccc(NC(=O)CSc2ncnc3sc(C)c(C)c23)n1	16µM*	18µM*	-6%	-8%	1%	-13%
O=C(Nc1ccccc1F)Nc1cccnc1Cl	?	?	-12%	-1%	3%	-5%
CN1CCN(CC(=O)N2N=C(c3cccs3)CC2c2ccco2)CC1 (stereo unspecified)	-8%	-7%	0%	0%	8%	-15%
SMILES	DT40 TDP1 CPT	TDP1 cell noCPT	HepG2 tox	HT1080-NT tox	TGFb SMAD3 inh	HT1080 IDH1KD tx
CCCn1c2c(c(=N)c3c1CCC3)CCCC2	9.2µM*	5.2µM*	-17%	-11%	-25%	-17%
CC(C)CCNc1nc(N)c([N+](=O)[O-])c(N2CCCCCC2)n1	?	16µM*	-127%	?	?	?
CC1=C(C(=O)Nc2ccccc2)C2(CCCCC2)C(C#N)=C(SCC(N)=O)N1	?	16µM*	7%	-1%	0%	6%
CC(=O)N1CCc2cc(C(=O)CN3CCC(C)CC3)ccc21	?	-2%	5%	23%	12%	4%
CCCC12CN3CC(C)(CN(C1)C3c1ccc(OC(C)C)cc1)C2=O (stereo unspecified)	-30%	?	-7%	0%	5%	1%
O=C(Nc1ccc(F)cc1F)C1CCN(C(=O)c2cnn(-c3ccccc3)c2-n2cccc2)CC1	?	?	-4%	/	?	/
Cc1cc(CN(C)C(=O)c2cc(COc3ccc4ncccc4c3)on2)on1	7.3µM*	6.5µM*	-18%	-23%	-12%	?
COc1cc(C(=O)NCC(c2ccc(N(C)C)cc2)N2CCCC2)cc(OC)c1OC (stereo unspecified)	18µM*	?	-23%	/	-14%	/
O=C(C[C@H]1C/C=C\C[C@H](NC(=O)OCC2c3ccccc3-c3ccccc32)C(=O)O[C@H](c2ccccc2)CNC1=O)N[C@H](CO)Cc1ccccc1	3.3µM*	3.7µM*	-47%	12µM*	16µM*	15µM*
CCc1nc2ccc(C(=O)NCCCN3CCCC3=O)cn2c1N(CC)C(C)=O	2%	-8%	-1%	16%	0%	?
CC(C)OCCCNC(=O)COCC(=O)Nc1ccc(OCCc2ccccc2)cc1	18µM*	13µM*	-32%	?	?	-5%
O=C(NC(=S)Nc1ccc(S(=O)(=O)Nc2nccs2)cc1)c1ccccc1	-9%	-10%	16µM*	2%	-9%	1%
COc1ccc(CCNc2nc(-c3ccc(NC(C)=O)cc3)cs2)cc1OC	?	?	1%	-13%	?	-21%
O=c1c2ccccc2n2c(-c3ccccc3F)nnc2n1CCc1ccccc1	?	18µM*	-25%	/	-21%	/
CC1CCCC(C)N1C(=O)c1ccccc1Nc1ccc(SC(F)F)cc1 (stereo unspecified)	23µM*	21µM*	-48%	23µM*	?	?
Cn1c(=O)c2cc(C(=O)NCCCN3CCN(c4ccc(F)cc4)CC3)sc2c2ccccc21	?	2.9µM*	-18%	/	1%	/
